The results in this text go back to PubChem BioAssay AID1224903 (Bradner/Qi Labs at DFCI, 2016).

The campaign covered roughly 66,000 compounds. About 720 (1.1%) were called active. Cut-off read from the data, not from the text of the source: active = normalised signal below about 0.5; inactive = the rest, inconclusive results apart. Shown is part of a subset that was picked to be rich in actives.

In the assay the target is Chromobox protein homolog 7 (Homo sapiens) (UniProt O95931). The assay is described as follows: blockers of CBX7 binding to H3K27me3 peptide – biochemical, AlphaScreen, primary screen (AID 1224903). The conditions noted are these: AlphaScreen His6-CBX7 / biotin-H3K27me3 peptide binding, stronger effect = lower value; z-score: measured here: z-score of CBX7 signal. (In general: In Alpha technology, singlet oxygen from a donor bead excites a nearby acceptor bead.)
Chain of Chromobox protein homolog 7 (Homo sapiens) (O95931 whole entry, looked up): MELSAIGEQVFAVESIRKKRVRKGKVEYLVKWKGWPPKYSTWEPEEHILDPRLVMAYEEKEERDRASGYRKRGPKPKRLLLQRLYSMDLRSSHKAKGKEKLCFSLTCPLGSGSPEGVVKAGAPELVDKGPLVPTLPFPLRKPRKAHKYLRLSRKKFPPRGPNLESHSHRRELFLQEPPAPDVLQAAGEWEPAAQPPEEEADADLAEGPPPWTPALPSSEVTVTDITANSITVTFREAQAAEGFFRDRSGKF
Regarding `CCOC(=O)c1cnc2c(C)cc(C)cc2c1Nc1ccc(N2CCOCC2)cc1`, the normalised signal (fraction of DMSO) is 0.35 (active) and the z-score is -16.2.
In the case of `Cc1cccc(N2CCN(C(=O)C3CCC(Cn4c(=O)[nH]c5ccsc5c4=O)CC3)CC2C)c1` (stereo unspecified), the normalised signal (fraction of DMSO) is 1.11 (inactive) and the z-score is 0.523.
Consider `COc1ccc(-n2ccnc2SCC(=O)Nc2ccc(C)cc2)cc1`, for which the normalised signal (fraction of DMSO) is 0.62 (inactive) and the z-score was -0.504.
For the compound `CCN(C(=O)Cc1nc(N)n[nH]1)C1(C(=O)Nc2ccc(C)cc2)CCCCC1`, the normalised signal (fraction of DMSO) was 0.791 (inactive) and the z-score is -3.79.
Taken in the same sequence, the figures for `COc1ccc(CCNC(=O)c2cn(-c3ccc(Cl)cc3)c(=O)c3ccccc23)cc1OC` were 1.03 (inactive) and 0.92.
On to `Cc1cccc(CCNC(=O)CN2CCN(Cc3ccc(F)cc3Cl)C2=O)c1`, for which the normalised signal (fraction of DMSO) was 1.02 (inactive) and the z-score is 0.228.
Regarding `Cc1ccc(Nc2c(-c3ccc(Cl)cc3)nc3sccn23)c(C)c1`, the normalised signal (fraction of DMSO) was 0.736 (inactive) and the z-score came out at -5.27.
Turning to `O=C1c2ccccc2-c2onc3c(N4CCCC4)ccc1c23`, the normalised signal (fraction of DMSO) was 0.367 (active) and the z-score was -9.89.
Turning to `CCOc1ccc(-n2ccnc2SCC(=O)Nc2ccc(C)cc2C)cc1`, the normalised signal (fraction of DMSO) was 0.963 (inactive) and the z-score was -0.292.
Regarding `CCC(CO)NCC(O)COCc1ccc(Cl)cc1` (stereo unspecified), the normalised signal (fraction of DMSO) was 1.05 (inactive) and the z-score was 0.823.
Regarding `Cc1ccc(-c2nc(C#N)c(NCCCn3ccnc3)o2)cc1`, the normalised signal (fraction of DMSO) was 0.442 (active) and the z-score was -0.658.
Turning to `COc1ccc(-c2nnc(NC(=O)c3ccc(S(=O)(=O)N4CCC(C)CC4)cc3)o2)cc1`, the normalised signal (fraction of DMSO) was 0.796 (inactive) and the z-score is -4.6.
As for `CC1(C)C=c2c(nnc3ncnn23)=C(O)C1`, the normalised signal (fraction of DMSO) was 0.00873 (active) and the z-score was -15.7.
`Cc1cccc(C)c1NC(=O)C1(N(CCc2c[nH]c3ccccc23)C(=O)c2ccccc2F)CCCCC1`: the normalised signal (fraction of DMSO) was 0.792 (inactive) and the z-score worked out at -3.78.
`CCCCn1c(C2CC(=O)N(c3ccc(CC)cc3)C2)nc2ccccc21` (stereo unspecified): the normalised signal (fraction of DMSO) was 0.96 (inactive) and the z-score is -0.9.
On to `Cc1ccc(NC(=O)C2CCCN(S(=O)(=O)c3cccc4cccnc34)C2)cc1F` (stereo unspecified), for which the normalised signal (fraction of DMSO) was 1.02 (inactive) and the z-score was 0.516.
Taken in the same sequence, the figures for `COc1ccc(-c2noc(N(C)CC(=O)N3CCN(C)CC3)n2)cc1` were 1.02 (inactive) and 0.593.
As for `CCCCNC(=O)CN1C(=O)COc2ccccc21`, the normalised signal (fraction of DMSO) was 0.475 (active) and the z-score was -4.69.
In the same order, the values of `O=C(c1ccc(NC2=NC3CS(=O)(=O)CC3S2)cc1)N1CCN(C2CCCCC2)CC1` (stereo unspecified) are 1.05 (inactive) and 1.03.
Taken in the same sequence, the figures for `COc1cccc(C(=O)Nc2ccc3oc(-c4ccccc4)nc3c2)c1` were 1.16 (inactive) and 2.43.
With `COc1ccc(CCNC(=O)c2cccc3c2C(=O)N(Cc2cccnc2)C3)cc1OC`, the normalised signal (fraction of DMSO) was 1.02 (inactive) and the z-score is 0.0167.
Take `Cc1ccc(-c2nnc(Nc3ccc(C(=O)N(C)C)cc3)c3ccccc23)cc1S(N)(=O)=O`: the normalised signal (fraction of DMSO) was 1.08 (inactive) and the z-score is 2.41.
Regarding `CCCN1C(=O)C(O)(CC(=O)c2ccc(CC)cc2)c2cc(Br)ccc21` (stereo unspecified), the normalised signal (fraction of DMSO) is 0.0492 (active) and the z-score was -1.07.
In the case of `Cc1ccc(Cl)cc1N1CCN(C(=O)Cn2ncc3c2-c2ccccc2OC3)CC1`, the normalised signal (fraction of DMSO) is 0.728 (inactive) and the z-score was -7.81.
With `Cc1cc(Nc2ccc(C)c(C)c2)n2ncnc2n1`, the normalised signal (fraction of DMSO) was 1.04 (inactive) and the z-score is 0.609.
Take `Cc1ccccc1Cn1c(CCNC(=O)C(C)(C)C)nc2ccccc21`: the normalised signal (fraction of DMSO) is 1.12 (inactive) and the z-score was 1.79.
Consider `CCCCCCNC(=O)c1c[nH]c2ccc(S(=O)(=O)N(CC)c3cccc(C)c3)cc2c1=O`, for which the normalised signal (fraction of DMSO) was 1.08 (inactive) and the z-score is 1.26.
As to `Cc1[nH]c2ccc(OC(F)(F)F)cc2c1CCNS(=O)(=O)c1ccc(C(C)C)cc1`, the normalised signal (fraction of DMSO) is 0.913 (inactive) and the z-score worked out at -1.89.
Taken in the same sequence, the figures for `CCNc1cc(Nc2ccccc2)c2c3c(onc13)-c1ccccc1C2=O` were 0.816 (inactive) and -3.56.
Turning to `COc1ccc(CNc2nc(-c3ccccc3)cc(C(F)(F)F)n2)cc1`, the normalised signal (fraction of DMSO) was 1.28 (inactive) and the z-score is 3.06.
For the compound `CCCNC(=O)c1nn2c(C(F)(F)F)cc(-c3ccco3)nc2c1Br`, the normalised signal (fraction of DMSO) is 1.09 (inactive) and the z-score came out at 2.47.
`CCC(C)NC(=O)c1sc2ncn(CC(=O)Nc3ccccc3OC)c(=O)c2c1C` (stereo unspecified): the normalised signal (fraction of DMSO) was 1.07 (inactive) and the z-score is 0.734.
Take `O=C(c1ccc(Cl)nc1)N1CCNc2ccccc2C1`: the normalised signal (fraction of DMSO) is 0.975 (inactive) and the z-score is -0.305.
In the case of `O=C(CN1C(=O)COc2ccccc21)NCCN1CCc2ccccc2C1`, the normalised signal (fraction of DMSO) was 1.06 (inactive) and the z-score worked out at 1.85.
Turning to `COc1ccc(CCNC(=O)CSc2nc3ccccc3[nH]2)cc1OC`, the normalised signal (fraction of DMSO) is 1.07 (inactive) and the z-score was 0.758.
`Cc1cccc(N(C)C(=O)C(NS(=O)(=O)c2ccc3c(c2)CCC(=O)N3)c2ccccc2)c1` (stereo unspecified): the normalised signal (fraction of DMSO) is 1.06 (inactive) and the z-score was 0.379.
As to `CCc1ccc(NC(=O)Cn2c(SCc3cccc(F)c3)nc3ccncc32)cc1`, the normalised signal (fraction of DMSO) is 1.06 (inactive) and the z-score was found to be 0.594.
In the same order, the values of `Cc1cc(N2CCCCC2)nc2ccc(NC(=O)c3cnccn3)cc12` are 0.882 (inactive) and -2.15.
For `CCOc1ccc(C(=O)Nc2c3c(nn2-c2cccc(C)c2C)CSC3)cc1`, the normalised signal (fraction of DMSO) was 1.01 (inactive) and the z-score was 0.119.
In the same order, the values of `Cc1ccccc1OCC(O)Cn1c(=N)n(C)c2ccccc21` (stereo unspecified) are 1.02 (inactive) and 0.641.
Take `CC(=O)Nc1ccccc1-c1nc2ccccc2n(C)c1=O`: the normalised signal (fraction of DMSO) was 1.23 (inactive) and the z-score came out at 3.65.
In the case of `CCN1CCCC1CNC(=O)c1ccc2c(c1)N(Cc1ccccc1)CCS2` (stereo unspecified), the normalised signal (fraction of DMSO) is 0.92 (inactive) and the z-score is -0.106.
For the compound `O=C(Nc1ccc(C(F)(F)F)cc1)c1n[nH]c(=O)c2ccccc12`, the normalised signal (fraction of DMSO) was 1.17 (inactive) and the z-score came out at 1.04.
Taken in the same sequence, the figures for `N#Cc1nc(COc2ccc(Cl)cc2)oc1N1CCCC1` were 0.728 (inactive) and -11.9.
Take `O=C(Nc1ccccc1C(F)(F)F)N1CCN(c2ccc3nnc(-c4ccccc4)n3n2)CC1`: the normalised signal (fraction of DMSO) was 0.759 (inactive) and the z-score is -3.38.
Taken in the same sequence, the figures for `Cc1ccc2c(c1)C(c1ccc(F)cc1)N(C(=O)c1ccc(C)c(C)c1)CC(=O)N2` (stereo unspecified) were 0.316 (active) and -6.53.
Consider `CCCNC(=O)c1ccc2c(c1)N(Cc1ccccc1)C(=O)c1ccccc1S2(=O)=O`, for which the normalised signal (fraction of DMSO) was 1.14 (inactive) and the z-score was 2.25.
`CC(C)N(CCCNC(=O)C1CCC(=O)N1Cc1ccc(F)cc1)Cc1ccccc1` (stereo unspecified): the normalised signal (fraction of DMSO) was 0.995 (inactive) and the z-score was -0.146.
In the case of `COc1ccc2[nH]c(C)c(CCNS(=O)(=O)c3ccc(Cl)c(OC)c3)c2c1`, the normalised signal (fraction of DMSO) was 0.845 (inactive) and the z-score was -0.316.
For `CCn1cnc2cc(NCc3ccccn3)ccc21`, the normalised signal (fraction of DMSO) was 0.316 (active) and the z-score is -5.49.
Consider `CCCCOc1ccc(C(=O)N(Cc2ccc(OC)cc2)C2CCS(=O)(=O)C2)cc1` (stereo unspecified), for which the normalised signal (fraction of DMSO) was 0.91 (inactive) and the z-score is -0.0894.
As for `Cc1nc2sc(C(c3cccs3)N3CCc4ccccc4C3)c(O)n2n1` (stereo unspecified), the normalised signal (fraction of DMSO) was 0.953 (inactive) and the z-score is -2.28.
As for `O=C(Nc1ccccc1Cl)C1CCN(C(=O)c2cnn(-c3ccccc3)c2-n2cccc2)CC1`, the normalised signal (fraction of DMSO) was 1.04 (inactive) and the z-score was 1.69.
